Screening results from PubChem.
NALP3 yeast inh – NALP3 inflammasome inhibitors in reconstituted yeast, primary screen, luminescence, uHTS. Yeast reconstituted NLRP3/ASC/caspase-1, beta-gal luminescence, 24 h. inhibition, % at 10 µM. 330,000 compounds, 0.39% hits. AID 2825, 2010;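 active = inhibition of 50% or more; inactive = inhibition below 50%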;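 also: plate controls were induced DMSO wells for no effect and uninduced yeast grown without galactose for full effect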
SKKanGAS inh – S. pyogenes SKKanGAS growth inhibitors in kanamycin, primary screen, streptokinase expression inhibitor project, SKKanGAS strain, BacTiter-Glo luminescence; 6 h; inhibition, % at 7.5 µM; 300,000 compounds, 1.3% hits;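 active = mean replicate score, as percent of positive control median, at least 50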;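 also: strain carries kanamycin resistance gene driven by streptokinase promoter and grows in 40 µg/ml kanamycin; loss of luminescence reflects streptokinase promoter inhibition or plain growth inhibition; 0% = median of DMSO wells and 100% = positive control at its reference dose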
tim23-1 inh – growth inhibitors of tim23-1 mutant yeast, primary screen, luminescence, uHTS; S. cerevisiae tim23-1 growth, BacTiter-Glo luminescence, 24 h; AID 463212, 2010; 330,000 compounds, 1.3% hits; inhibition, % at 20 µM;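 active = growth inhibition of the mutant yeast at or above 50%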;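 also: temperature-sensitive mutant grown at 25 °C; plate controls were DMSO-treated mutant yeast for no effect and medium wells lacking yeast for full effect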
tim10-1 inh – growth inhibitors of tim10-1 mutant yeast, primary screen, luminescence, uHTS. S. cerevisiae tim10-1 ts strain growth, BacTiter-Glo, 24 h. inhibition, % at 20 µM. 330,000 compounds, 2.2% hits;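 active = inhibition of at least 40%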;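 also: mutant grown at 25 °C; 0% = DMSO wells with yeast and 100% = wells holding no yeast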
PfHsp90 set2 – growth inhibition of PfHsp90-expressing yeast, primary screen, antimalarial PfHsp90 inhibitor project, S. cerevisiae, BacTiter-Glo luminescence, single point, set 2; AID 504621, 2011; 310,000 compounds, 0.32% hits; BacTiter-Glo ATP, 48 h; yeast lacking PDR1 and PDR3 efflux regulators; inhibition, % at 9.4 µM;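 active = every replicate shows inhibition above about 80%, whatever the replicate mean, limit read from the data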;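 also: 0% = DMSO neutral controls and 100% = 20 µM radicicol positive controls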
TIM10 inh – growth inhibitors of isogenic TIM10 control yeast, primary screen, counter-screen for tim10-1 yeast inhibitor project, luminescence, uHTS | S. cerevisiae TIM10 strain growth, BacTiter-Glo luminescence, 24 h | inhibition, % at 10 µM | 330,000 compounds, 1.4% hits | AID 463195, 2010;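 active = inhibition of 40% or more at the single tested concentration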;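 also: wild-type TIM10 isogenic control strain grown at permissive 25 °C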
TIM10 conf – growth inhibitors of wild-type TIM10 yeast, confirmation, counter-screen for tim10-1 synthetic lethality project, single concentration, luminescence, S. cerevisiae; 4,600 compounds, 63% hits; inhibition, % at 10 µM; shares compounds with TIM10 inh; S. cerevisiae tim10 strain growth, BacTiter-Glo luminescence, 24 h;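 active = inhibition of yeast growth at or above a set limit in either of two replicates at 10 µM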;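 also: this counterscreen used the strain with wild-type TIM10; 0% = yeast with DMSO and 100% = medium wells lacking yeast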
tim23-1 conf – tim23-1 mutant yeast growth inhibitors, confirmation, luminescence, single concentration | shares compounds with tim23-1 inh | S. cerevisiae tim23-1 growth, BacTiter-Glo luminescence, 24 h | inhibition, % at 20 µM | 4,400 compounds, 83% hits | AID 463218, 2010;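 active = inhibition above about 39% in either of two replicate wells at 20 µM, limit read from the data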;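 also: temperature-sensitive tim23-1 mutant grown at 25 °C; 0% = DMSO wells with yeast and 100% = medium wells without yeast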
* = called active by the depositor; nt = not tested or not shown. Hits are enriched below; roughly 4.6% of the tested compounds scored in any of these assays.

SMILES	NALP3 yeast inh	SKKanGAS inh	tim23-1 inh	tim10-1 inh	PfHsp90 set2	TIM10 inh	TIM10 conf	tim23-1 conf
C1=C(CCNCC2CCCCC2)CCCC1	15.0	1.8	-35.6	-6.8	-12.4	-13.7	nt	nt
CC(C)CC(NC(=O)c1ccccc1)C(=O)OCC(=O)Nc1ccc(S(N)(=O)=O)cc1 (stereo unspecified)	14.9	-7.5	-12.5	2.1	-9.1	4.4	nt	nt
CCOC(=O)c1sc2ccccc2c1OC(=O)c1ccccc1OC	3.6	8.0	53.8*	35.4	1.2	48.5*	44.4*	50.2*
CCN1C(=O)/C(=C\c2ccncc2)SC1=S	-7.0	-5.2	68.0*	25.9	36.3	51.5*	39.2*	14.8
CCN(CC(=O)NCc1ccc(F)cc1)C(=O)c1ccc2c(c1)OCO2	-0.1	nt	0.5	-2.2	nt	3.8	nt	nt
Cc1ccc(C(C[N+](=O)[O-])Sc2ccc(N)cc2)cc1 (stereo unspecified)	48.9	-1.4	74.5*	38.7	106.5*	56.0*	50.6*	90.2*
Cc1ccc(NC(=O)c2cc(C)n(-c3ccccc3)c2C)cc1	24.3	-0.8	51.5*	34.1	8.0	50.4*	-22.1	58.2*
Nc1ccc(-c2nc3c(ccc4ccccc43)[nH]2)cc1	22.6	13.6	57.6*	4.6	22.8	65.8*	66.1*	52.2*
COc1ccc(N2CCN(C(=O)CN(C)S(=O)(=O)c3cnc[nH]3)CC2)cc1	11.3	-11.0	7.4	8.8	-4.4	-5.4	nt	nt
N/C(Cc1cccc2ccccc12)=N\OC(=O)c1cccs1	-14.6	25.6	63.0*	31.8	19.3	61.4*	78.4*	72.3*
COc1ccc(-c2n[nH]c(C)c2-c2cnn(-c3ccccc3)c2)c(O)c1C	9.1	47.7	51.2*	39.5	-13.8	47.7*	45.2*	58.9*
O=C(Nc1cccc(Cl)c1)c1ccc2c(c1)SC1=NS(=O)(=O)CCN12	nt	nt	nt	nt	-13.2	nt	nt	nt
CCOc1cc(S(=O)(=O)Nc2ccccc2CC)ccc1Cl	21.5	1.5	33.3	25.7	-29.6	9.6	nt	nt
COc1ccc(Cl)cc1C(=O)O/N=C(\N)c1ccc(Cl)cc1	12.1	-1.0	88.8*	28.6	2.0	79.2*	83.3*	43.8*
CCc1c(C2(O)CCCCC2)[nH]c2cc(C(F)(F)F)ccc12	13.4	34.1	67.1*	36.2	51.5	50.8*	61.3*	-14.2
CN1CCN(C(=O)c2cc([N+](=O)[O-])ccc2Cl)CC1	-1.0	19.2	4.2	-5.3	-15.3	15.8	nt	nt
O=C(NC(=S)Nc1ccccc1N1CCCC1)c1ccccc1[N+](=O)[O-]	nt	6.1	nt	nt	-5.3	nt	nt	nt
CCOc1ccc(N(Cc2cc3cc(C)ccc3[nH]c2=O)S(=O)(=O)c2ccccc2)cc1	12.9	21.5	11.5	3.2	3.2	5.5	nt	nt
Nc1nc(=S)c2[nH]cnc2[nH]1	7.1	nt	-1.8	-10.7	-8.6	8.4	nt	nt
O=S(=O)(Nc1ccc(N2CCCCC2)cc1)c1cccs1	-5.8	-7.4	21.1	15.2	8.0	5.1	nt	nt
CC(CC(=O)Nc1ccc(S(=O)(=O)N2CCOCC2)cc1)c1ccccc1 (stereo unspecified)	0.3	4.1	25.8	15.6	2.4	-10.9	nt	nt
O=C(Nc1cccc(-c2cc3ccccc3oc2=O)c1)c1ccc(Br)o1	25.6	8.7	55.5*	39.4	4.9	43.3*	47.0*	62.0*
C=CCn1c(C2CCCCC2)n[nH]c1=S	-4.9	-9.4	-11.6	25.8	0.9	-11.9	nt	nt
CCCCCCCCCCOC(=O)c1csc2nnsc12	25.0	12.7	-0.7	-5.4	nt	-11.0	nt	nt
CCCCCCn1c(-c2ccco2)nc2oc3cc(OC)ccc3c(=O)c2c1=O	16.6	35.9	50.0*	33.8	-6.4	44.9*	15.7	37.3*
SMILES	NALP3 yeast inh	SKKanGAS inh	tim23-1 inh	tim10-1 inh	PfHsp90 set2	TIM10 inh	TIM10 conf	tim23-1 conf
Cc1nn(-c2ccccc2)c(N2CCCC2)c1/C=N/NC(=S)Nc1cc(C(F)(F)F)ccc1Cl	0.4	7.1	13.9	31.3	-34.5	-3.4	nt	nt
CN1/C(=C/C(=O)C2CC2)C(C)(C)c2ccccc21	24.8	6.5	9.8	-2.0	3.8	-21.5	nt	nt
O=C(CCNc1ccccc1)c1cccc([N+](=O)[O-])c1	7.0	-3.8	19.1	24.2	3.6	13.2	nt	nt
COc1ccccc1C1CCN(c2cc(O)ccc2[N+](=O)[O-])CC1	26.4	20.1	59.8*	36.5	-18.5	47.6*	42.9*	59.5*
O=C(CCl)Nc1cccc(-c2cnc3ccccc3n2)c1	-3.6	5.4	63.3*	34.2	8.1	40.4*	0.5	40.4*
N/C(Cc1ccc(Cl)cc1)=N\OC(=O)Cc1ccc([N+](=O)[O-])cc1	39.4	1.5	55.2*	37.8	-12.9	77.3*	-5.9	72.2*
COn1c(=O)c(-c2cccs2)[n+]([O-])c2ccccc21	21.7	-3.7	51.5*	36.2	-61.8	43.4*	1.1	63.7*
Cc1ccc(S(=O)(=O)Nc2cccc(C(=O)NCCCn3ccnc3)c2)cc1F	14.9	1.2	-4.2	-5.4	0.6	-4.1	nt	nt
Cc1cc(NC(c2cccnc2)c2ccc3cccnc3c2O)no1 (stereo unspecified)	24.2	22.6	11.4	30.7	-16.1	-39.9	nt	nt
Cc1[nH]c2ccccc2c1N=Nc1ccccc1F	22.2	4.3	71.8*	-18.0	1.0	50.5*	55.3*	-51.0
CC(=O)n1cc(C(C[N+](=O)[O-])SCCN)c2ccccc21 (stereo unspecified)	42.6	-1.1	89.2*	22.9	nt	91.3*	91.6*	-30.7
CN(C)NC(=S)NC(=O)C12CC3CC(CC(C3)C1)C2	-2.3	-6.3	3.3	34.0	22.4	27.5	nt	nt
Nc1c(-c2ccc(Cl)cc2)cnc2c(-c3ccccc3)cnn12	2.9	-1.5	-9.9	-13.1	2.4	-8.6	nt	nt
CCCN(CC(=O)Nc1ccccc1C)C(=O)C1CCN(S(=O)(=O)c2cccc(C(F)(F)F)c2)CC1	13.4	3.2	-14.9	-6.9	nt	-3.0	nt	nt
O=C(c1ccco1)N1CCN(c2nnc(-c3ccccc3)c3ccccc23)CC1	5.9	4.5	51.0*	32.4	-6.6	40.0	5.0	29.8
CC(OC(=O)/C=C/c1ccc2ccccc2n1)C(=O)N(C)c1ccccc1 (stereo unspecified)	26.7	nt	52.4*	34.8	3.9	42.9*	42.0*	53.3*
Cc1nc(-c2ccccc2)sc1C1(C)CC(c2ccc(OC(F)(F)F)cc2)=NO1 (stereo unspecified)	-3.0	nt	11.9	-17.0	-0.3	9.9	nt	nt
